Assay outcomes as filed in PubChem.
A selection: hits, their analogues and other compounds. The true share with any hit is near 12%.
PLK1 PBD block = qHTS for Inhibitors of PLK1-PDB (polo-like kinase 1 - polo-box domain): Primary Screen | AID 720504, 2013 | Potency, µM, most hits filed as inhibitors | Serine/threonine-protein kinase PLK1 (Homo sapiens), P53350 | Plk1 PBD binding of FITC phosphopeptide, fluorescence polarization | 2.8% of 360,000 active; further: series mostly up to about 57 µM; nearly all actives have a fitted effect of over 65% in size
Sfp inh = qHTS Assay for Inhibitors of Bacillus subtilis Sfp phosphopantetheinyl transferase (PPTase); Biochemical Sfp PPTase activity, qHTS; AID 1490, 2009; 4'-phosphopantetheinyl transferase ffp (Bacillus subtilis), Q9F4F7; 3.5% of 310,000 active; Potency, µM, most hits filed as inhibitors;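 further: the enzyme is Sfp with the accession as filed and its product quenches rhodamine fluorescence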
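Buffer: 50 mM Hepes-Na pH 7.6, 10 mM MgCl2, 0.01% Nonidet P-40, 0.01% BSA. Enzyme 15 nM, pre-exposed to compound 15 min; substrates then added and fluorescence change tracked over 30 min.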
JMJD2A Tudor inh = qHTS Assay for Inhibitors of JMJD2A-Tudor Domain; Lysine-specific demethylase 4A (Homo sapiens), O75164; AID 504339, 2011; 4.4% of 390,000 active; Potency, µM (highest dose often 114 µM), most hits filed as inhibitors; AlphaScreen JMJD2A-Tudor / H3K4me3 peptide binding; further: nearly all actives have a fitted effect of over 50% in size
G9a block = qHTS Assay for Inhibitors of Histone Lysine Methyltransferase G9a. Histone-lysine N-methyltransferase EHMT2 (Homo sapiens), Q96KQ7. G9a H3K9 monomethylation, AlphaScreen, 2 h. Potency, µM (titrated, usually from 102 µM), usual class: inhibitors. 8.8% of 350,000 active. AID 504332, 2011; further: nearly all actives have a fitted effect of over 75% in size
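G9a (20 nM) was preincubated 15 min with compound, then reacted 2 h at room temperature with 500 nM biotin-H3K9 peptide and 20 µM SAM. Monomethyl-H3K9 detected by AlphaScreen using anti-H3K9me1 antibody.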
BAZ2B inh = qHTS Assay for Inhibitors of BAZ2B; Potency, µM (titrated, usually from 114 µM), actives largely listed as inhibitors; AID 504333, 2011; AlphaScreen BAZ2B-H3K14Ac peptide displacement; Bromodomain adjacent to zinc finger domain protein 2B (Homo sapiens), Q9UIF8; 4.4% of 360,000 active; further: nearly all actives have a fitted effect of over 60% in size
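Protein-peptide AlphaScreen: BAZ2B 50 nM, b-H3K14Ac 50 nM, 1x PBS pH 7.4 + 0.01% Tween-20. Preincubation 30 min RT; cpd 30 min RT (top 110 uM); beads 20 min RT, light-protected.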
HP1b chromo inh = HTS for Inhibitors of HP1-beta Chromodomain Interactions with Methylated Histone Tails; Chromobox protein homolog 1 (Homo sapiens), P83916; AlphaScreen HP1-beta / biotin-H3K9me3 peptide binding; Potency, µM (doses to about 114 µM), actives largely listed as inhibitors; 0.56% of 390,000 active; AID 540317, 2011; further: nearly all actives have a fitted effect of over 70% in size
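HP1-beta protein (50 nM final) preincubated 30 min at room temperature with biotinylated H3(1-18)K9me3 peptide (50 nM) in PBS pH 7.4, 0.01% Tween-20, then compound added for 30 min. AlphaScreen streptavidin donor/nickel chelate acceptor beads (10 ug/mL final), 30 min dark, luminescence read.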
Large screens that a line does not name were inactive. The call rests on the fitted dose curve; in most records, active means well fitted curve in the direction sought with a large enough effect; inconclusive means small, poorly fitted or top-dose-only effect, or another doubt; inactive means no such curve, though single readings can be large; an effect the other way counts as inactive or inconclusive.

CCc1nnc(N/N=C/c2c(C)[nH]c3ccccc23)n1N	Sfp inh 8.9µM, G9a block 18µM, BAZ2B inh 45µM
COc1cc(C2C(C(=O)c3ccco3)=C(O)C(=O)N2CC2CCCO2)ccc1O (stereo unspecified)	JMJD2A Tudor inh inconclusive, G9a block 50.1µM, BAZ2B inh inconclusive
COCCNC(=O)C(=O)NNS(=O)(=O)c1ccc2ccccc2c1	PLK1 PBD block 18.9µM, JMJD2A Tudor inh inconclusive, G9a block 39.8µM
Cc1cc(C)cc(NC(=O)CC(C)n2nc(C)cc2C)c1 (stereo unspecified)	none (no result: PLK1 PBD block, Sfp inh)
O=C1NC(=S)SC1=Cc1cc(Br)ccc1O	PLK1 PBD block 27µM, JMJD2A Tudor inh 20µM, HP1b chromo inh inconclusive (no result: Sfp inh, G9a block, BAZ2B inh)
Nc1ccc(Oc2ccc3nc(-c4ccccc4)c(-c4ccccc4)nc3c2)cc1	JMJD2A Tudor inh inconclusive, BAZ2B inh inconclusive (no result: G9a block)
CCn1c(Oc2ccccc2)nc2c1c(=O)n(C)c(=O)n2C	PLK1 PBD block 27µM
CCOC(=O)Cc1csc(NC(=O)Cc2ccc(Cl)cc2)n1	none
CCOc1ccc(N(C(=O)CC(C)C)S(=O)(=O)c2ccc3c(c2)oc(=O)n3C)cc1	none (no result: PLK1 PBD block, Sfp inh)
O=C(Nc1ccccc1[N+](=O)[O-])c1nc[nH]c1C(=O)NCCO	JMJD2A Tudor inh inconclusive, G9a block 14µM, BAZ2B inh 56µM
Cc1cc(N)ccc1N=Nc1c(C)n(C)n(-c2ccccc2)c1=O	JMJD2A Tudor inh inconclusive
O=S(=O)(Nc1ccncc1Cl)c1ccc2ccccc2c1	G9a block 45µM
COc1ccccc1C1C(C(C)=O)=C(O)C(=O)N1CCc1ccccc1 (stereo unspecified)	G9a block 44.7µM
COc1cccc(/C=C2\N=C(SC)SC2=O)c1OC	none
O=C(OCC#CCNc1nnc(-c2cccc3ccccc23)o1)c1cccs1	none (no result: PLK1 PBD block, Sfp inh, JMJD2A Tudor inh, HP1b chromo inh)
CC(C)(C)c1nc(SCC(=O)N2CCCC2)c2ccccc2n1	G9a block 50µM
Cc1ccc(-c2cc(Cc3cccs3)c(=O)[nH]n2)cc1	none
COc1ccc(NC(=O)CN(C)C(=O)c2cccc(-n3cccc3)c2)cc1	PLK1 PBD block inconclusive, JMJD2A Tudor inh 22µM, G9a block 45µM, BAZ2B inh 11µM, HP1b chromo inh 25µM (no result: Sfp inh)
N#C/C(=C(/O)CSc1ccccn1)c1nc2ccccc2s1	G9a block 45µM
Cc1cccc(CCNC(=O)C2CCCN(S(=O)(=O)c3ccc4c(c3)oc(=O)n4C)C2)c1 (stereo unspecified)	none (no result: PLK1 PBD block, Sfp inh)
O=C(CSc1ccc(-c2ccco2)nn1)Nc1ccc(F)cc1	Sfp inh 28µM, BAZ2B inh inconclusive (no result: G9a block)
Cc1cc(NC(=O)CSc2nnc(-c3ccc(O)cc3)o2)no1	none (no result: G9a block)
C[C@H](CO)N1C[C@H](C)[C@H](CN(C)S(=O)(=O)c2cccc(C#N)c2)OCc2cnnn2CCCC1=O	PLK1 PBD block 30µM (no result: Sfp inh, JMJD2A Tudor inh, G9a block, BAZ2B inh, HP1b chromo inh)
S=c1[nH]nc(Cc2cccs2)n1-c1cccc2ccccc12	Sfp inh inconclusive, JMJD2A Tudor inh 40µM, G9a block 1.8µM
CCOc1cc(C)ccc1OCc1nnc(SCC(=O)c2cccc([N+](=O)[O-])c2)n1CC	PLK1 PBD block inconclusive
CCCC(=O)Nc1ccccc1-c1nnn(CC(=O)Nc2ccc(OC)cc2)n1	none
Nc1cc(=O)nc(SCC(=O)Nc2cccc(Cl)c2)n1CCc1ccccc1	none (no result: PLK1 PBD block, Sfp inh)
